PLK1 PBD block – PLK1 (human) polo-box domain binding inhibition; P53350; Plk1 PBD binding of FITC phosphopeptide, fluorescence polarization; Potency, µM, hits mostly inhibitors; 360,000 compounds, 2.8% hits; AID 720504; also: series mostly up to about 57 µM; nearly all actives have a fitted effect of over 65% in size
Target sequence (P53350 whole entry, looked up, the tested form may be a part): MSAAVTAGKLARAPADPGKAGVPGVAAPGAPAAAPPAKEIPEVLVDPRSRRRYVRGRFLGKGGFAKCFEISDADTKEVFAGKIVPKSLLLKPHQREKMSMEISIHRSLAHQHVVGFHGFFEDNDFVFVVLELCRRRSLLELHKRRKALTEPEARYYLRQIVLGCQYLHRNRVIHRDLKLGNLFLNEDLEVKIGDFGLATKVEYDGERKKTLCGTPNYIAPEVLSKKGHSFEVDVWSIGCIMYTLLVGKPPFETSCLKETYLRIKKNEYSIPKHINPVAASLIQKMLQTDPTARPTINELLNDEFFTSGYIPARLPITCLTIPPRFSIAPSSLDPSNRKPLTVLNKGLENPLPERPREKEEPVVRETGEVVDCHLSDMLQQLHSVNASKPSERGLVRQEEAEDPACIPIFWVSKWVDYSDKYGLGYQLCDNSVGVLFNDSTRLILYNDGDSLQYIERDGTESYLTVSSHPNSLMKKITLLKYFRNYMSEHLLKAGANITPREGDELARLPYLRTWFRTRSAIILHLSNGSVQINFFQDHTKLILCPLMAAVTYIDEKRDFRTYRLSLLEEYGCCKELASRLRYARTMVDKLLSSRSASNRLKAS
VP16 counter – Gal4-VP16 reporter inhibition counter-screen. Potency, µM (top dose mostly 53.6 µM), most hits filed as inhibitors. Drosophila S2 Gal4-VP16 UAS-luciferase, luminescence, 20 h. 310,000 compounds, 3.5% hits;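 also: Gal4-VP16 expression switched on by copper sulfate through the metallothionein promoter; nearly all actives have a fitted effect of over 50% in size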
RORgamma inh – blocks mouse ROR gamma transcriptional activity; AID 2551; 310,000 compounds, 5.4% hits; Drosophila S2 Gal4-RORgamma UAS-luciferase reporter, 20 h; Potency, µM (titrated, usually from 53.6 µM), most hits filed as inhibitors; P51450; also: nearly all actives have a fitted effect of over 60% in size
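Drosophila Schneider cells stably carrying a metallothionein-driven Gal4 DBD–ROR gamma fusion and a UAS-Photinus luciferase reporter were exposed to compound for 1 hr, then induced with copper sulfate (700 uM final) for 20 hr at ambient temperature before luminescence reading.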
Sfp inh – inhibitors of Bacillus subtilis Sfp phosphopantetheinyl transferase | Q9F4F7 | Biochemical Sfp PPTase activity, qHTS | Potency, µM, usual class: inhibitors | 310,000 compounds, 3.5% hits | AID 1490;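 also: the enzyme is Sfp with the accession as filed and its product quenches rhodamine fluorescence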
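Step 1, compound plus 15 nM Sfp-PPTase, 15 min, room temperature. Step 2, add rhodamine-CoA (5 uM) and BHQ-2-YbbR (12.5 uM). Step 3, read 525/598 nm fluorescence at 0 and 30 min.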
ALDH1A1 inh – ALDH1A1 (human) enzyme inhibition | P00352 | Purified ALDH1A1, NADH fluorescence, propionaldehyde substrate | Potency, µM (titrated, usually from 75.3 µM), usual class: inhibitors | 220,000 compounds, 7.3% hits; active = well fitted inhibition curve with a large enough effect, not every such curve was filed as active; inconclusive = small, poorly fitted or top-dose-only effect, or another doubt; inactive = no such curve, though single readings can be large or run the other way
Numbers stand for hits; i = inactive; ? = inconclusive; nt = no result shown; [ ] = another dose, or the depositor's remark. Sampled rows, rich in hits. Any-hit rate of the full collection: about 12%. Unless noted, calls follow the shape of the dose curve; as a rule, active = well fitted curve in the direction sought with a large enough effect; inconclusive = small, poorly fitted or top-dose-only effect, or another doubt; inactive = no such curve, though single readings can be large; an effect the other way counts as inactive or inconclusive.

SMILES	PLK1 PBD block	VP16 counter	RORgamma inh	Sfp inh	ALDH1A1 inh
C[C@@H](C(=O)NCC1CC1)[C@H]1C[C@]1(C)[C@H](NC(=O)OCc1ccccc1)c1ccccc1	i	i	i	i	17.8µM
CC(C)S(=O)(=O)NC(=O)C1(C)CCN1C(=O)Cc1ccccc1 (centres undefined)	i	nt	nt	nt	nt
Oc1ccc(Nc2ncnc3ccccc23)cc1	i	?	i	i	nt
Cn1cccc1C(=O)N1CCC2(CCN(Cc3ccccc3)CC2)CC1	nt	i	i	i	i
CCOC(=O)C1=C(c2ccccc2)NC(SCC(=O)Nc2ccccc2C)=C(C#N)C1c1ccco1 (centres undefined)	i	nt	i[0.365 µM]	i	14µM
COc1ccc(OC)c(C2CC(=O)c3c([nH]c(C(=O)OCC4CCCO4)c3C)C2)c1 (centres undefined)	i	i	i	i	?
C[C@H]1C(O)[C@@]23CCC4C5(C=[N+](CCO)C[C@]4(C)CCC5)C2C[C@@H]1C3 (some centres undefined)	nt	i	i	i	i
C=C(C)C(=O)Nc1cccc(C2=NOC3(C2)C[C@H](C(N)=O)N(C(=O)COc2ccc(Cl)cc2)C3)c1 (some centres undefined)	24µM	i	i	i	nt
Sc1oc(-c2ccccc2)cc1C=Nc1ccccc1	i	18µM	13µM	i	?
CCn1nc(C(=O)Nc2ccc(S(=O)(=O)Nc3nccs3)cc2)c2ccccc2c1=O	i	i	i	i	28.2µM
NC(=O)c1ccsc1NC(=O)c1cccs1	i	nt	nt	nt	nt
Cc1ccc(Nc2nc(-c3ccc(O)c(O)c3)cs2)nc1	i	6.3µM	13µM	35µM	i
CCOC(=O)CSc1nc(C2CC2)nc2ccccc12	i	i	i[10 µM]	89µM	i
O=C1OC(c2ccc(Cl)cc2)=N/C1=C\C=C\c1ccco1	i	i	?	45µM	?
C/C(CCc1ccc2c(c1)OCO2)=N\N=C(/N)SC1CC(=O)N(c2ccccc2F)C1=O (centres undefined)	i	?	?	79µM	?
CN(C)/C=N/C(=S)Nc1ccccc1Cl	i	i[10 µM]	6.31µM	50.1µM	i
COc1ccc(N=C2C(=O)Nc3c(C)cccc32)cc1	i	i	i	i	14.1µM
COCCNC(=S)NC(=O)CC12CC3CC(CC(C3)C1)C2	i	?	2.51µM	i	?
COc1ccc(C2C(C(=O)Nc3ccccc3OC)=C(C)Nc3ncnn32)cc1 (centres undefined)	i	i	i	i	14µM
COc1cc(CNC(=O)c2cc(-c3cc(Cl)ccc3C)n[nH]2)cc(OC)c1	i	nt	nt	nt	nt
COc1cc(/C=C(\C#N)c2nc3ccccc3[nH]2)c([N+](=O)[O-])cc1OCc1ccccc1	i	i	i	i	0.56µM
Cc1ccc(N=C2C(=O)Nc3c(C)cccc32)cc1	i	i	i	i	nt
Cc1ccc(C)n1-c1ccc(N(C)C)cc1	i	i[10 µM]	i	40µM	?
O=C(NCCCN1CCOCC1)c1ccc(-n2nc(C(F)(F)F)cc2-c2cccs2)cc1	i	i	i	i	i
OC(c1cc(F)cc(Cl)c1)c1ncc(-c2ccccc2C(F)(F)F)[nH]1 (centres undefined)	i	nt	nt	nt	nt
SMILES	PLK1 PBD block	VP16 counter	RORgamma inh	Sfp inh	ALDH1A1 inh
Cc1cccc2nc(COc3ccc(-c4ccccc4)cc3)cn12	nt	i	12.6µM	44.7µM	i
CC(C)=CCCC(C)=CCN1C(=O)CN(C)C1=O	i	nt	nt	nt	nt
CC1=C(c2ccccc2)[N+](=O)C2(CCCC2)N1[O-]	i	i	i	i	i
COC(=O)C1=C(C)N(c2ccccc2)C(=S)NC1c1ccccc1C(F)(F)F (centres undefined)	i	?	3.2µM	i	i
O=C(/C=C/c1ccc(O)cc1)c1ccc(NC2=C(N3CCCCC3)C(=O)c3ccccc3C2=O)cc1	i	?	0.32µM	?	8.9µM
COCCNC(=O)CC(NS(=O)(=O)c1ccc(C)cc1)c1ccco1 (centres undefined)	i	i	i	i	?
Cc1ccc(C)c(S(=O)(=O)N/N=C2/CCCc3ccccc32)c1	i	i	i	i	?
Cc1nc(N2CCN(C(=O)c3ccco3)CC2)[nH]c(=O)c1C	i	i	i	i	nt
COC(=O)c1ccc(CN2C(=O)C3CCCCC3C2=O)o1 (centres undefined)	i	4.5µM	2.8µM	i	i
CCNc1ncc2nc(-c3ccc(F)cc3)c(=O)n(-c3ccccc3)c2n1	nt	?	i	i	?
Cc1ccc(NC(=O)CSc2ccc(C(N)=O)cc2[N+](=O)[O-])cc1	i	i	i	i	?
CC(C)OC(=O)[C@@H]1CC[C@H](C)[C@@H](CCC[C@@H]2C[C@@H](O)C[C@H](CC#N)O2)O1	nt	i	i	i	i
O=S(=O)(c1cccnc1)N1CCCC(Nc2ccc(F)c(F)c2)C1 (centres undefined)	i	nt	nt	nt	nt
Cc1ccc(C)n1Cc1ccc(C(=O)O)cc1	3µM	i	i	?	?
CC(C)=CCC/C(C)=C/CO	nt	i	i[10 µM]	i	i[13.5 µM]
COC(=O)N/N=C/c1cccs1	i	i	i	i	i
CSCCC(C(=O)Nc1c(C)cccc1C)N1CCN(C/C=C/c2ccccc2)CC1 (centres undefined)	i	nt	nt	nt	nt
CC(C)C[C@@H](COCc1cccc(Cl)c1)N1CCN(C(=O)c2ccc(C(F)(F)F)cc2)CCC1=O	i	nt	nt	nt	nt
O=C(CSc1nnc(CNC(=O)c2ccco2)o1)c1ccc(Cl)cc1	26.7µM	i	i	i	i
CCCn1nc(C(=O)NCc2ccc3c(c2)OCO3)c2ccccc2c1=O	i	i	i	i	?
CC(C)c1ccc(NC(=O)Nc2nc(C(N)c3ccccc3Cl)cs2)cc1 (centres undefined)	i	nt	nt	nt	nt
C=C(C)Cn1c(SCC)nc2ccccc2c1=O	i	i	i	i	i
Cc1cccc(NC(=S)NC2CC3C=CC2C3)c1 (centres undefined)	i	11.2µM	5.01µM	i	nt
COC(=O)C(/C=C/C(C)Cc1cc(Br)cc(OCc2ccccc2)c1OC)OCc1ccccc1 (centres undefined)	nt	i[10 µM]	i[10 µM]	i	i[13.5 µM]
COc1cccc(CN2CCN(Cc3cccc4c3OCO4)CC2CCO)c1 (centres undefined)	i	7.9µM	7.1µM	i	i
SMILES	PLK1 PBD block	VP16 counter	RORgamma inh	Sfp inh	ALDH1A1 inh
CCOC(=O)C1(C)CCCN1C(=O)c1ccc(OC)c(F)c1 (centres undefined)	i	nt	nt	nt	nt
COc1ccc(/C=N\Nc2ccc([N+](=O)[O-])cc2[N+](=O)[O-])c(C(=O)O)c1OC	i	i	i	79µM	?
Cc1ccc(S(=O)(=O)N2CCCCC2)cc1NC(=O)Cn1cnc2c1c(=O)n(C)c(=O)n2C	i	nt	nt	nt	nt
COC(=O)C[C@@H]1CC[C@H](NC(=O)Nc2ccc(OC)cc2)[C@@H](CO)O1	i	nt	nt	nt	nt
CCn1c2ccccc2c2nnc(SCC(=O)c3ccccc3)nc21	i	i	13µM	?	?
CCC(=O)Nc1cccc(-c2nc3ccccc3o2)c1	i	?	i	i	i
Cc1ccc(O)c(NC(=O)c2cc(-c3ccccc3Cl)on2)c1	i	i	i	i	nt
O=c1c(O)c(-c2cccs2)oc2ccccc12	i	i[0.365 µM]	22µM	i	i
Cc1cccc(NC(=S)N/N=C/c2cccc(O)c2)c1C	i	14µM	4.5µM	i	nt
COc1ccc(NS(=O)(=O)c2cc(NC(=O)c3cnccn3)ccc2N2CCCC2)cc1	21µM	i	i	i	?

Screening results as filed in PubChem BioAssay.
